Results taken from PubChem BioAssay (Tox21).
“And” between values parts separate entries of the source, which are not always exact repeats. Equal entries are not always repeated. Results filed as inconclusive are left out. The source made the active and inactive calls. Calls come from the whole dose curve; as a rule, active = well fitted curve in the direction sought with a large enough effect in the repeat runs; inconclusive = weak or mixed curves; inactive = no such curve, though single readings can be large; an effect the other way counts as inactive or inconclusive.

Legend:
[1] = A CellTox Green Cytotoxicity Assay to monitor cytotoxicity in HEK293 cells - 40 hour (AID 1224871); note: nearly all actives have a fitted effect of over 45% in size
Summary of the method: (§1)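 Cells (HEK293, 600/well) and dye reagent are dispensed together. After 5 h at 37 C, 23 nL compound is pinned in. Plates stay at 37 C for 40 h with fluorescence read at 0h, 8h, 16h, 24h, 32h and 40h.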

[2] = qHTS RealTime-Glo MT Cell Viability Assay in HEK293 cells - 16 hour (AID 1224872); note: nearly all actives have a fitted effect of over 50% in size
Summary of the method: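 Nonlytic real-time viability readout: viable cells convert prosubstrate to NanoLuc substrate, giving luminescence proportional to live cell number. HEK293, 600 cells/well, compound added after 5 h, continuous culture at 37 C.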

[3] = qHTS RealTime-Glo MT Cell Viability Assay in HepG2 cells - 8 hour (AID 1224873); note: nearly all actives have a fitted effect of over 55% in size
Summary of the method: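 HepG2 cells (600/well) mixed with RealTime-Glo MT reagent, settled 5 h at 37 C/5% CO2 before compound addition. Nonlytic NanoLuc luminescence from viable-cell prosubstrate reduction read repeatedly during 40 h treatment at 37 C.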

[4] = qHTS RealTime-Glo MT Cell Viability Assay in HEK293 cells - 40 hour (AID 1224874); settings: RealTime-Glo luminescence; max response: active compounds read low; note: nearly all actives have a fitted effect of over 50% in size
Summary of the method: (§2)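 Real-time viability in HEK293: signal arises when living cells convert a prosubstrate for NanoLuc in the medium, so luminescence tracks viable cell number. Compound (23 nL, DMSO) added 5 h post-seeding; kinetic reads at 0–40 h, 37 C.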

[5] = A CellTox Green Cytotoxicity Assay to monitor cytotoxicity in HEK293 cells - 24 hour (AID 1224875); note: nearly all actives have a fitted effect of over 45% in size
Summary of the method: as §1

[6] = qHTS RealTime-Glo MT Cell Viability Assay in HepG2 cells - 32 hour (AID 1224877); note: nearly all actives have a fitted effect of over 55% in size
Summary of the method: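 Luminescence read-out: viable HepG2 cells reduce a prosubstrate to a NanoLuc substrate, giving a signal proportional to live cell number. Reads taken at 0, 8, 16, 24, 32 and 40 h of compound exposure at 37 C.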

[7] = A CellTox Green Cytotoxicity Assay to monitor cytotoxicity in HepG2 cells - 24 hour (AID 1224878); note: nearly all actives have a fitted effect of over 45% in size
Summary of the method: (§3)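 Cells and non-lytic dye reagent are dispensed together (600 HepG2 cells/well) and incubated 5 h before DMSO compound transfer. Kinetic fluorescence is then recorded in the same wells during 40 h at 37 C.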

[8] = A CellTox Green Cytotoxicity Assay to monitor cytotoxicity in HepG2 cells - 40 hour (AID 1224879); note: nearly all actives have a fitted effect of over 40% in size
Summary of the method: as §3

[9] = qHTS RealTime-Glo MT Cell Viability Assay in HEK293 cells - 0 hour (AID 1224880); note: nearly all actives have a fitted effect of over 45% in size
Summary of the method: as §2

[10] = A CellTox Green Cytotoxicity Assay to monitor cytotoxicity in HepG2 cells - 16 hour (AID 1224876); note: nearly all actives have a fitted effect of over 45% in size
Summary of the method: as §3
% is set by controls: 0 for no effect and ±100 for the full control effect; potency is the fitted concentration of half-maximal effect.

CC(C)N1C(=O)N(c2ccccc2)CSC1=NC(C)(C)C
active: Potency [2] 19.5 µM | Potency [4] 21.9 µM
inactive: Potency [1] | Potency [3] | Potency [5] | Potency [6] | Potency [7] | Potency [8] | Potency [9]

BrC(Br)C(Br)(Br)Br
inactive: Potency [3] | Potency [10] | Potency [6] | Potency [9]
active: Potency [1] 55.3 µM | Potency [2] 43.9 µM | Potency [4] 27.7 µM

CC(C)(C)C(O)C(Oc1ccc(-c2ccccc2)cc1)n1cncn1 (configuration not stated)
inactive: Potency [1] | Potency [3] | Potency [5] | Potency [10] | Potency [6] | Potency [9]
active: Potency [2] 49 µM | Potency [4] 21.9 µM

N#Cc1ccc(O)cc1
inactive: Potency [1] | Potency [2] | Potency [3] | max response [4] -7.33% | Potency [5] | Potency [10] | Potency [6] | Potency [7] | Potency [8] | Potency [9]

CC(=O)Nc1ccc2c(c1)Cc1ccccc1-2
inactive: Potency [1] | Potency [2] | Potency [3] | max response [4] -12.3% | Potency [5] | Potency [6] | Potency [7] | Potency [8] | Potency [9]

Oc1ccc(C(=C(Cl)Cl)c2ccc(O)cc2)cc1
inactive: Potency [1] | Potency [3] | Potency [5] | Potency [10] | Potency [6] | Potency [7] | Potency [9]
active: Potency [2] 43.6 µM | Potency [4] 43.6 µM

CCCN(CCC)c1c([N+](=O)[O-])cc(S(N)(=O)=O)cc1[N+](=O)[O-]
active: Potency [1] 39.7 µM | Potency [2] 16.5 µM | Potency [3] 24.5 µM | Potency [4] 35.4 µM | Potency [10] 33.5 µM | Potency [6] 43.6 µM | Potency [7] 13.1 µM | Potency [8] 11 µM
inactive: Potency [9]

O=C1C=CC(=O)c2ccccc21
active: Potency [1] 3.89 µM | Potency [2] 5.49 µM | Potency [3] 17.4 µM | Potency [4] 4.9 µM | Potency [10] 13.8 µM | Potency [6] 24.5 µM | Potency [7] 12.3 µM | Potency [8] 12.3 µM | Potency [9] 12.3 µM

CS(=O)(=O)c1ccc(C(=O)C2C(=O)CCCC2=O)c([N+](=O)[O-])c1
active: Potency [1] 44.4 µM | Potency [2] 12.5 µM | Potency [5] 44.4 µM | Potency [10] 44.4 µM | Potency [7] 39.6 µM | Potency [8] 2.23 µM
inactive: Potency [3] | Potency [6] | Potency [9]

C[C@H]1O[C@@H](O[C@H]2[C@@H](O)C[C@H](O[C@H]3[C@@H](O)C[C@H](O[C@H]4CC[C@@]5(C)[C@H](CC[C@@H]6[C@@H]5CC[C@]5(C)[C@@H](C7=CC(=O)OC7)CC[C@]65O)C4)O[C@@H]3C)O[C@@H]2C)C[C@H](O)[C@@H]1O
inactive: Potency [1] | Potency [3] | Potency [5] | Potency [10] | Potency [6] | Potency [7] | Potency [9]
active: Potency [2] 0.0952 µM | Potency [4] 31.1 nM and 95.2 nM

CCOC(=O)CC(=O)CCl
active: Potency [1] 54.9 µM | Potency [2] 38.9 µM | Potency [4] 43.6 µM
inactive: Potency [3] | Potency [10] | Potency [6] | Potency [7] | Potency [8] | Potency [9]

CN(C)S(=O)(=O)N(SC(F)(Cl)Cl)c1ccccc1
active: Potency [1] 3.09 µM | Potency [2] 4.9 µM | Potency [3] 21.9 µM | Potency [4] 4.36 µM | Potency [5] 13.8 µM | Potency [6] 9.77 µM | Potency [7] 7.76 µM | Potency [8] 4.9 µM
inactive: Potency [9]

O=C/C(Cl)=C(/Cl)C(=O)O
inactive: Potency [1] | Potency [2] | Potency [3] | max response [4] 20.3% | Potency [5] | Potency [6] | Potency [7] | Potency [9]

CCc1ccccc1C
inactive: Potency [1] | Potency [2] | Potency [3] | max response [4] 0.859% | Potency [10] | Potency [6] | Potency [7] | Potency [8] | Potency [9]

CC(C)CC(C)Nc1ccc(Nc2ccccc2)cc1 (configuration not stated)
active: Potency [1] 48.2 µM | Potency [2] 19.2 µM | Potency [3] 42.9 µM | Potency [4] 21.5 µM
inactive: Potency [10] | Potency [7]

N#CNC#N
inactive: Potency [1] | Potency [2] | Potency [3] | max response [4] 1.5% | Potency [10] | Potency [6] | Potency [7] | Potency [8] | Potency [9]

CN(CCCC(=O)c1cccnc1)N=O
inactive: Potency [1] | Potency [2] | Potency [3] | max response [4] 13.5% | Potency [10] | Potency [6] | Potency [7] | Potency [8] | Potency [9]

CCS(=O)(=O)c1cccnc1S(=O)(=O)NC(=O)Nc1nc(OC)cc(OC)n1
inactive: Potency [1] | Potency [2] | Potency [3] | max response [4] 6.92% | Potency [5] | Potency [6] | Potency [7] | Potency [8] | Potency [9]

Cc1cc(Cl)ccc1O[C@H](C)C(=O)O
inactive: Potency [1] | Potency [2] | Potency [3] | max response [4] -1.32% | Potency [6] | Potency [7] | Potency [8] | Potency [9]

COP(=S)(OC)Oc1cc(Cl)c(Br)cc1Cl
inactive: Potency [1] | Potency [2] | Potency [3] | Potency [5] | Potency [6] | Potency [7] | Potency [8] | Potency [9]

ClC1=C(Cl)C2(Cl)C3C(Cl)C(Cl)CC3C1(Cl)C2(Cl)Cl (configuration not stated)
inactive: Potency [9]
active: Potency [1] 48.8 µM and 49 µM | Potency [2] 48.8 µM and 49 µM | Potency [4] 48.8 µM | Potency [5] 48.8 µM and 49 µM
